Experimental data published in PubChem BioAssay (Tox21).
Results filed as inconclusive are left out. The source made the active and inactive calls. Unless noted, calls come from the whole dose curve; as a rule, active = well fitted curve in the direction sought with a large enough effect in the repeat runs; inconclusive = weak or mixed curves; inactive = no such curve, though single readings can be large; an effect the other way counts as inactive or inconclusive.

How the values were obtained:
[1] = target: Aryl hydrocarbon receptor (Homo sapiens) (UniProt P35869); experiment: qHTS assay to identify small molecule that activate the aryl hydrocarbon receptor (AhR) signaling pathway (AID 743085); note: nearly all actives have a fitted effect of over 15% in size; note: potency is the fitted concentration of half-maximal effect;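 for activation: HG2L7.5c1 human HepG2 liver cells with stably integrated DRE-driven firefly reporter; series mostly up to about 70 µM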
Chain of Aryl hydrocarbon receptor (Homo sapiens) (P35869 whole entry, looked up): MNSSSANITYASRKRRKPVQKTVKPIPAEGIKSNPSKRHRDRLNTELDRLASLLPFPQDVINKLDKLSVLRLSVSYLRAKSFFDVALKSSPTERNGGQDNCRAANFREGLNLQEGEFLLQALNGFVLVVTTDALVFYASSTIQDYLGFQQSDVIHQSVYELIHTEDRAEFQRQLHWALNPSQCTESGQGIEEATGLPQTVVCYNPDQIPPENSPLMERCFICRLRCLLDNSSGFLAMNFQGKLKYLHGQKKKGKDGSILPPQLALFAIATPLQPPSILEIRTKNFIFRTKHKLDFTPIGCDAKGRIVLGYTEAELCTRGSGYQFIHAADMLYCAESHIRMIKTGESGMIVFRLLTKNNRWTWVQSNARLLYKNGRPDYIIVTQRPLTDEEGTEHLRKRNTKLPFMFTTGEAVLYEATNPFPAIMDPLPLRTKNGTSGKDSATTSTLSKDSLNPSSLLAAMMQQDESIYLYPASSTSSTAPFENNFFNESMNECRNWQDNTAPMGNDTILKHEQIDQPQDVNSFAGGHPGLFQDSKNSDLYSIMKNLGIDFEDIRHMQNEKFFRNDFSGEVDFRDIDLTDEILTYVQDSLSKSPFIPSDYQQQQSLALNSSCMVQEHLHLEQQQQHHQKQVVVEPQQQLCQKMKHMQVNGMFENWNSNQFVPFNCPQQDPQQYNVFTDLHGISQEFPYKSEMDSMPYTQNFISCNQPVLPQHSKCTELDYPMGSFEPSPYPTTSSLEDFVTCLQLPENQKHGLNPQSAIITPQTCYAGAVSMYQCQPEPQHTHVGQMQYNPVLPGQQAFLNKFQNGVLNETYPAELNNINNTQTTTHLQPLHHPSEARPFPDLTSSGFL
In short: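 24 h compound exposure, 37C, HepG2-derived HG2L7.5c1 cells with DRE-responsive luciferase. Readouts: fluorescence viability, then luminescence at room temperature after 30 min.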

[2] = qHTS assay to identify small molecule that activate the aryl hydrocarbon receptor (AhR) signaling pathway - cell viability counter screen (AID 743086);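 note: HepG2 liver cells carrying the AhR DRE luciferase reporter; series mostly up to about 70 µM; nearly all actives have a fitted effect of over 45% in size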
In short: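 HepG2-AhR-luc (HG2L7.5c1) cells, 4000/well, were preincubated 5 h at 37C, exposed to compound in qHTS format for 24 hr at 37C, then given CellTiter-Fluor for 30 min; viability was read as fluorescence in the reporter wells.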

[3] = target: Peroxisome proliferator-activated receptor gamma (Homo sapiens) (UniProt P37231); experiment: qHTS assay to identify small molecule agonists of the peroxisome proliferator-activated receptor gamma (PPARg) signaling pathway (AID 743094; active = well fitted activation curve with a large enough effect in the signal ratio in the repeat runs, not every such curve was filed as active; the % refers to the signal ratio)
Chain of Peroxisome proliferator-activated receptor gamma (Homo sapiens) (P37231 whole entry, looked up): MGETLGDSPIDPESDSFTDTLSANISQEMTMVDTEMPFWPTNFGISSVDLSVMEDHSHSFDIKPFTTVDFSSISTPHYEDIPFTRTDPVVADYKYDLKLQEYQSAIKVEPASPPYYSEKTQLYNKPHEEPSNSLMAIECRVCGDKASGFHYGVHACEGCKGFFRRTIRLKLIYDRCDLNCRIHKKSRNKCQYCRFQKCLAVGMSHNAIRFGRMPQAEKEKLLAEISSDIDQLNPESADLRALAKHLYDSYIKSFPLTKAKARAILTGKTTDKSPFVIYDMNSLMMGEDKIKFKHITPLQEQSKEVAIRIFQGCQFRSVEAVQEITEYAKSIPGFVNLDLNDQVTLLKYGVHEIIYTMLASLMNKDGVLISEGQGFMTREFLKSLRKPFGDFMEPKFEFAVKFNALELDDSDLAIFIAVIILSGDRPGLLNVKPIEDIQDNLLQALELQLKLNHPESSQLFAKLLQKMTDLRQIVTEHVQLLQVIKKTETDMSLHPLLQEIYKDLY
In short: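 Cell-based bla reporter, HEK293H background, PPARg-driven UAS. Pre-incubation 5 h, 37C, 5% CO2. Compound 17 h, 37C. Substrate 1 h RT; fluorescence.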

[4] = qHTS assay to identify small molecule antagonists of the peroxisome proliferator-activated receptor gamma (PPARg) signaling pathway - cell viability counter screen (AID 743194); note: nearly all actives have a fitted effect of over 55% in size
In short: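 PPARg-UAS-bla HEK293H cells were plated, rested 5 h at 37 C, then treated with compounds plus rosiglitazone (50 nM final) for 17 h at 37 C; viability was then read by CellTiter-Glo luminescence after 30 min at room temperature.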

[5] = qHTS assay for small molecule agonists of the antioxidant response element (ARE) signaling pathway (AID 743202; active = well fitted activation curve with a large enough effect in the signal ratio in the repeat runs, not every such curve was filed as active; the % refers to the signal ratio)
In short: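 Following a 16 h, 37 C exposure of reporter HepG2 cells (ARE-driven beta-lactamase, 2,000 cells/well) to compounds, FRET substrate was applied for 2 h at room temperature and fluorescence intensity recorded.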

[6] = qHTS assay for small molecule agonists of the antioxidant response element (ARE) signaling pathway - cell viability counter screen (AID 743203; calls by dose curve; note: nearly all actives have a fitted effect of over 55% in size)
In short: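 Measured in the same wells as the beta-lactamase ARE reporter, this read-out is CellTiter-Glo luminescence from HepG2 ARE-bla cells given compounds for 16 hrs.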

[7] = qHTS assay for small molecule activators of the heat shock response signaling pathway - cell viability counter screen (AID 743209); note: nearly all actives have a fitted effect of over 50% in size
In short: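 Same-well multiplex: after 2.5 h room-temperature incubation with LiveBLAzer B/G substrate and fluorescence reading, CellTiter-Glo reagent was added to HSE-bla HeLa cells that had received compound for 5 h at 37 C; luminescence read after 30 min.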

[8] = qHTS assay for small molecule activators of the heat shock response signaling pathway (AID 743210; active = well fitted activation curve with a large enough effect in the signal ratio in the repeat runs, with a control signal flat, not every such curve was filed as active; the % refers to the signal ratio; note: series mostly up to about 63 µM)
In short: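 Heat shock element–beta-lactamase HeLa reporter cells; qHTS with compounds for 5 h at 37 C; detection by FRET substrate fluorescence after 2.5 h at RT.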

[9] = target: Peroxisome proliferator-activated receptor delta (Homo sapiens) (UniProt Q03181); experiment: qHTS assay to identify small molecule agonists of the peroxisome proliferator-activated receptor delta (PPARd) signaling pathway (AID 743212; calls by dose curve;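 note: HEK293H cells with PPARd UAS beta-lactamase reporter GeneBLAzer system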)
Chain of Peroxisome proliferator-activated receptor delta (Homo sapiens) (Q03181 whole entry, looked up): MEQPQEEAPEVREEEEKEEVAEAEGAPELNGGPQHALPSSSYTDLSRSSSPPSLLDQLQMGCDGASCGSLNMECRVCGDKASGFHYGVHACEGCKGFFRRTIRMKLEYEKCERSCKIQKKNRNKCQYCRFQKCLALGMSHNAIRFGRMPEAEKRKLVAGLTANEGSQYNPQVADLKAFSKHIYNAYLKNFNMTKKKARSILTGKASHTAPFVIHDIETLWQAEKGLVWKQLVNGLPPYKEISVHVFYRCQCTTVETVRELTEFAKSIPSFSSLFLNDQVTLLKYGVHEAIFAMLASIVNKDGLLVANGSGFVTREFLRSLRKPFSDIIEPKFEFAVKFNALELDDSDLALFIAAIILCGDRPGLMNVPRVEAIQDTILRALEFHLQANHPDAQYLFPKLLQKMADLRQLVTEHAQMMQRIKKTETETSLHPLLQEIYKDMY
In short: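 Beta-lactamase reporter read by fluorescence (LiveBLAzer B/G FRET, 2 h, room temperature). Test agents, in DMSO, incubated at 37 C with PPARd-bla HEK293H cells.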

[10] = qHTS assay to identify small molecule antagonists of the peroxisome proliferator-activated receptor delta (PPARd) signaling pathway - cell viability counter screen (AID 743213); note: nearly all actives have a fitted effect of over 50% in size
In short: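 Cytotoxicity counter screen: CellTiter-Glo luminescence read 30 min after addition, in the same wells as the reporter assay. There, PPARd UAS-bla HEK293H cells (3000/well) were treated 17 h at 37 C with compound and 300 nM L165041.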

[11] = target: Peroxisome proliferator-activated receptor delta (Homo sapiens) (UniProt Q03181); experiment: qHTS assay to identify small molecule antagonists of the peroxisome proliferator-activated receptor delta (PPARd) signaling pathway (AID 743215; active = well fitted inhibition curve with a large enough effect in the signal ratio in the repeat runs, not every such curve was filed as active; the % refers to the signal ratio;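 note: cells stimulated with agonist L165041 at 300 nM final during compound exposure; series mostly up to about 62 µM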)
In short: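 Fluorescence from cleaved LiveBLAzer B/G FRET substrate (2 h, room temperature) reports PPARd-driven beta-lactamase in HEK293H UAS-bla cells. Cells had been treated 17 h at 37 C with compound plus 300 nM final L165041.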

[12] = target: Bile acid receptor (Homo sapiens) (UniProt Q96RI1); experiment: qHTS assay to identify small molecule antagonists of the farnesoid-X-receptor (FXR) signaling pathway (AID 743217; active = well fitted inhibition curve with a large enough effect in the signal ratio in the repeat runs, not every such curve was filed as active; the % refers to the signal ratio)
Chain of Bile acid receptor (Homo sapiens) (Q96RI1 whole entry, looked up): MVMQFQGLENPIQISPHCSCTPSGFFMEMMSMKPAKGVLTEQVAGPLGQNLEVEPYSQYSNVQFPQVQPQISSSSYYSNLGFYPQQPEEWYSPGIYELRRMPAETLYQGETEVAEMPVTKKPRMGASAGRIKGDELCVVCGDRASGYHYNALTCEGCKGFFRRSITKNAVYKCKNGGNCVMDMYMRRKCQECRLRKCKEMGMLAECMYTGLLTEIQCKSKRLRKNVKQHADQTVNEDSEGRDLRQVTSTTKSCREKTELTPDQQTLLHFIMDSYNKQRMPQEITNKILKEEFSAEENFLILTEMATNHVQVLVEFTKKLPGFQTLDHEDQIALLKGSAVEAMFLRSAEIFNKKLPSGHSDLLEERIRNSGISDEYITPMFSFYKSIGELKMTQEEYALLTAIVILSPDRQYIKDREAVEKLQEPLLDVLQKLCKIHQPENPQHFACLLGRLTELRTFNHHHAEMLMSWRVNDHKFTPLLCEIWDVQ
In short: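 FRET fluorescence after 2 h room-temperature LiveBLAzer loading gives the readout. Prior step: FXR-bla HEK 293T cells, seeded and incubated 5 h, received test compounds plus 50 uM final CDCA for 16 h at 37 °C.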

[13] = qHTS assay to identify small molecule agonists of the farnesoid-X-receptor (FXR) signaling pathway - cell viability counter screen (AID 743218); note: nearly all actives have a fitted effect of over 45% in size
In short: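 Readout: CellTiter-Glo luminescence, 30 min RT, multiplexed after the FXR-bla FRET reading. HEK 293T FXR-UAS-bla cells received compound 5 h post-plating and were incubated 16 h at 37 C.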

[14] = qHTS assay to identify small molecule antagonists of the farnesoid-X-receptor (FXR) signaling pathway - cell viability counter screen (AID 743221; active = well fitted cell-killing curve with a large enough effect in the repeat runs, not every such curve was filed as active; note: nearly all actives have a fitted effect of over 50% in size)
In short: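 In GeneBLAzer FXR-UAS-bla HEK 293T cells stimulated with 50 uM chenodeoxycholic acid (final), compounds acted for 16 h at 37 C. Viability was assessed afterwards by CellTiter-Glo luminescence.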

[15] = target: Vitamin D3 receptor (Homo sapiens) (UniProt P11473); experiment: qHTS assay to identify small molecule antagonists of the vitamin D receptor (VDR) signaling pathway (AID 743223; active = well fitted inhibition curve with a large enough effect in the signal ratio in the repeat runs, not every such curve was filed as active; the % refers to the signal ratio)
Chain of Vitamin D3 receptor (Homo sapiens) (P11473 whole entry, looked up): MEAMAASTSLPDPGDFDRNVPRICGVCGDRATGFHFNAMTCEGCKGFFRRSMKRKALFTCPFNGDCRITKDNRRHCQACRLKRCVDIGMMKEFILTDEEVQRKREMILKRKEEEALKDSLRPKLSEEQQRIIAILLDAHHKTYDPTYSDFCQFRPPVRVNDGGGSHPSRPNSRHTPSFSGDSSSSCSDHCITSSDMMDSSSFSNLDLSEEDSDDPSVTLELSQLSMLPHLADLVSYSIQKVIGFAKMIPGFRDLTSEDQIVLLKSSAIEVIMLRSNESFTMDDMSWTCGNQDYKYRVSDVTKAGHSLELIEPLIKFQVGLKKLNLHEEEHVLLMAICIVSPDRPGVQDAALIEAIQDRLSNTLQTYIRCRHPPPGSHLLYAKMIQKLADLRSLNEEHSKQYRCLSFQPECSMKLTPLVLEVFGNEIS
In short: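 Agonist 1alpha,25-dihydroxyvitamin D3 (3 nM in well) was added with each compound to VDR-bla cells preincubated 4 h. Cells stood 16 h at 37C, then FRET substrate 2 h at room temperature; fluorescence intensity recorded.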

[16] = qHTS assay to identify small molecule agonists of the vitamin D receptor (VDR) signaling pathway - cell viability counter screen (AID 743224); note: series mostly up to about 63 µM; nearly all actives have a fitted effect of over 50% in size
In short: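 In parallel with the bla FRET readout, cytotoxicity toward VDR-bla cells after 16 h compound exposure was assessed by CellTiter-Glo, with luminescence recorded after a 30 min room-temperature incubation.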

[17] = qHTS assay to identify small molecule agonists of the peroxisome proliferator-activated receptor delta (PPARd) signaling pathway - cell viability counter screen (AID 743211); note: nearly all actives have a fitted effect of over 55% in size
In short: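 Luminescent ATP viability assay (CellTiter-Glo, 30 min RT) in UAS-bla HEK293H cells carrying the PPAR delta reporter construct, 3000 cells/well, after a 17 h compound treatment at 37 C.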

[18] = target: Bile acid receptor (Homo sapiens) (UniProt Q96RI1); experiment: qHTS assay to identify small molecule agonists of the farnesoid-X-receptor (FXR) signaling pathway (AID 743220; active = well fitted activation curve with a large enough effect in the signal ratio in the repeat runs, not every such curve was filed as active; the % refers to the signal ratio)
In short: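 FXR-UAS-bla HEK 293T cells carrying a UAS-driven beta-lactamase reporter were plated for 5 h at 37C/5% CO2, then exposed to DMSO-dissolved Tox21 10K compounds for 16 h at 37C. A LiveBLAzer B/G FRET substrate was loaded for 2 h at room temperature before fluorescence reading.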

[19] = target: Vitamin D3 receptor (Homo sapiens) (UniProt P11473); experiment: qHTS assay to identify small molecule agonists of the vitamin D receptor (VDR) signaling pathway (AID 743222; calls by dose curve)
In short: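 Following 4 h attachment at 37C, VDR-bla cells (2,000 per well) received DMSO-dissolved compounds or controls. After 16 h incubation, LiveBLAzer B/G FRET substrate was added and fluorescence read 2 h later at room temperature.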

Measured: Potency

CCN(CC)CC
not listed: [17] | [18] | [19]
inactive: all other assays above

CC(O)CCCCn1c(=O)c2c(ncn2C)n(C)c1=O (stereo not given)
not listed: [12] | [18] | [19]
inactive: all other assays above

CC(C)(C)OC(=O)c1ccccc1C(=O)O
not listed: [8] | [15] | [17]
inactive: all other assays above

CCCCS
not listed: [4] | [12] | [18] | [19]
inactive: all other assays above

CC(C)(C)C(=O)CC(=O)C(C)(C)C
not listed: [5] | [8] | [9] | [11] | [17]
inactive: all other assays above

CC1(C)CC(N)CC(C)(C)N1
not listed: [4] | [15]
inactive: all other assays above

C=CCOC(=O)CCCCCCCC
not listed: [9] | [11] | [16]
inactive: all other assays above

CCCCCCCCCCCCCCCC/C=C/C1CC(=O)OC1=O (stereo not given)
not listed: [14] | [15] | [17]
inactive: all other assays above

Cc1ccc(O)c(C(=O)c2ccccc2)c1
not listed: [12] | [14] | [15] | [18]
inactive: all other assays above

CC[N+](C)(CC)CC
not listed: [9] | [11] | [15] | [19]
inactive: all other assays above

C=CC(C)(CCC=C(C)C)OC(=O)C(C)C (stereo not given)
not listed: [12] | [18] | [19]
inactive: all other assays above

C/C=C/C(=O)CCCC
not listed: [5] | [9] | [10] | [13] | [15] | [16] | [19]
inactive: all other assays above

C/C(=N\O)c1ccc(OCC(=O)N2CCCCC2)cc1
active: [1] 5.96 µM
not listed: [5] | [15] | [19]
inactive: all other assays above
